Test results published in PubChem BioAssay.
The source made the active and inactive calls.

Experiments:
[1] = tested on: PRMT1 (protein arginine N-methyltransferase 1); experiment: small molecules binding arginine methyltransferase PRMT1 – biochemical, small-molecule microarray, 635 nm fluorescence, primary screen (AID 1088); settings: higher = more signal;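 note: binding of Prmt1 protein to compounds spotted on small-molecule microarray slides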
[2] = growth effects on S. cerevisiae YJM789 – YJM789 clinical isolate, OD600, 24 h, basal, primary screen (AID 1089); settings: higher = more signal, called active from +8 up or from −8 down;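 note: growth of clinical yeast isolate S. cerevisiae YJM 789 seeded 1000 cells per well; test concentration not given here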
[3] = S. pombe growth modifiers, basal conditions – strain 972, OD600, 24 h, no modulator, primary screen (AID 1090);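 note: basal condition with compound alone and no growth modifier present; test concentration not given here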; settings: S. pombe 972 growth, higher = more signal, called active from +8 up or from −8 down
[4] = budding yeast growth modifiers under rapamycin – strain BY4716, OD600, 96 h, primary screen (AID 1091); note: test concentration not given here; settings: S. cerevisiae BY4716 + rapamycin, higher = more signal, called active from +8 up or from −8 down
[5] = target: Torsin-1A-interacting protein 2 (Homo sapiens) (UniProt Q8NFQ8); experiment: small molecules binding lysate-expressed LULL1 – cell lysate, human LULL1 lysate, 635/667 nm fluorescence, primary screen (AID 1092); settings: small-molecule microarray, hLULL1 lysate binding, 635 nm fluorescence; higher = more signal;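 note: probe is lysate of COS7 cells overexpressing human LULL1; score merges per-feature 667 nm fluorescence with signal-to-noise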
[6] = optical density change of DRC41 E. coli – strain DRC41, OD650, 24 h, E. coli filamentation project, primary screen (AID 1093);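 note: MC1000 strain lacking acrAB efflux and sulA so SOS filamentation is blocked; test concentration not given here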; settings: E. coli DRC41 growth, higher = more signal, called active from +8 up or from −8 down
[7] = probe aLefty2 binding to arrayed compounds – biochemical, biotinylated probe, 635/667 nm fluorescence, primary screen (AID 1094); settings: small-molecule microarray, higher = more signal;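 note: score merges spot fluorescence near 667 nm with spot signal-to-noise ratio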
[8] = tested on: Noggin (protein binding on small-molecule microarray); experiment: small molecules binding Noggin protein – biochemical, 635/667 nm fluorescence, primary screen (AID 1095); settings: 635 nm fluorescence, higher = more signal;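 note: score merges 667 nm feature fluorescence with signal to noise over triplicate slides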
[9] = target: Neurogenic locus notch homolog protein 3 (Homo sapiens) (UniProt Q9UM47); experiment: small molecules binding NOTCH3 protein – biochemical, 635/667 nm fluorescence, primary screen (AID 1096); settings: small-molecule microarray, 635 nm fluorescence, higher = more signal
[10] = probe aEGFR binding to arrayed compounds – biochemical, biotinylated probe, 635/667 nm fluorescence, primary screen (AID 1097); settings: small-molecule microarray, higher = more signal;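 note: probe is a biotinylated anti-EGFR antibody binding compounds printed on slides; score combines fluorescence near 667 nm and signal to noise of each spot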
[11] = tested on: Plasmodium falciparum Sir2 (PF13_0152, Sir2A); experiment: Plasmodium falciparum Sir2A binding compounds – biochemical, small-molecule microarray, 635 nm fluorescence, primary screen (AID 1098); settings: fluorescence 635 nm, higher = more signal;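 note: score merges spot fluorescence intensity with its signal-to-noise ratio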
[12] = probe aDKK1 binding to arrayed compounds – biochemical, biotinylated probe, 635/667 nm fluorescence, primary screen (AID 1099); settings: small-molecule microarray, higher = more signal;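 note: score merges 667nm spot fluorescence with signal to noise across triplicate slides; reference of the scale not given here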
[13] = probe aCHRDL2 binding to arrayed compounds – biochemical, biotinylated probe, 635/667 nm fluorescence, primary screen (AID 1100); settings: small-molecule microarray, higher = more signal
[14] = change in splice reporter luminescence, either direction, cell-based, HEK293, spliceosome inhibition project, primary screen (AID 1101); settings: HEK293 splicing luciferase reporter, 24 h, higher = more signal, called active from +8 up or from −8 down;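 note: HEK293 cells carrying a splicing-competent luciferase reporter gene; test concentration not given here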
[15] = target: Fibroblast growth factor 10 (Homo sapiens) (UniProt O15520); experiment: compounds binding fibroblast growth factor 10 – biochemical, small-molecule microarray, 635 nm fluorescence, primary screen (AID 1102); settings: FGF10 binding, fluorescence 635 nm, higher = more signal
[16] = tested on: glycogen synthase kinase-3 (GSK3A per assay name; protocol says GSK3B); experiment: compounds binding glycogen synthase kinase-3 – biochemical, small-molecule microarray, 635 nm fluorescence, GSK3A, primary screen (AID 1103); settings: fluorescence 635 nm, higher = more signal; note: the record names both GSK3A and GSK3B
[17] = target: Epidermal growth factor receptor (Homo sapiens) (UniProt P00533); experiment: compounds binding epidermal growth factor receptor – biochemical, small-molecule microarray, 635 nm fluorescence, primary screen (AID 1104); settings: EGFR binding, higher = more signal;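 note: score merges 667 nm emission intensity with spot signal to noise over triplicate slides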
[18] = target: Follistatin-related protein 3 (Homo sapiens) (UniProt O95633); experiment: compounds binding follistatin-related protein 3 – biochemical, small-molecule microarray, 635 nm fluorescence, primary screen (AID 1105); settings: FSTL3 binding, higher = more signal;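 note: score merges emission near 667 nm and signal to noise per printed spot across three slides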
[19] = target: Dickkopf-related protein 1 (Homo sapiens) (UniProt O94907); experiment: small molecules binding DKK1 protein – biochemical, small-molecule microarray, 635 nm fluorescence scan, primary screen (AID 1106); settings: higher = more signal;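 note: score merges emission near 667 nm with signal to noise over three replicate slides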
[20] = tested on: Inhibin beta A chain (activin A); experiment: small molecules binding activin A – biochemical, small-molecule microarray, 635 nm fluorescence scan, primary screen (AID 1107); settings: INHBA, higher = more signal;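 note: mouse activin A protein probed at 4.33 µg/mL on printed slides; score merges bound-protein fluorescence near 667 nm with spot signal-to-noise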

Chain of Torsin-1A-interacting protein 2 (Homo sapiens) (Q8NFQ8 whole entry, looked up): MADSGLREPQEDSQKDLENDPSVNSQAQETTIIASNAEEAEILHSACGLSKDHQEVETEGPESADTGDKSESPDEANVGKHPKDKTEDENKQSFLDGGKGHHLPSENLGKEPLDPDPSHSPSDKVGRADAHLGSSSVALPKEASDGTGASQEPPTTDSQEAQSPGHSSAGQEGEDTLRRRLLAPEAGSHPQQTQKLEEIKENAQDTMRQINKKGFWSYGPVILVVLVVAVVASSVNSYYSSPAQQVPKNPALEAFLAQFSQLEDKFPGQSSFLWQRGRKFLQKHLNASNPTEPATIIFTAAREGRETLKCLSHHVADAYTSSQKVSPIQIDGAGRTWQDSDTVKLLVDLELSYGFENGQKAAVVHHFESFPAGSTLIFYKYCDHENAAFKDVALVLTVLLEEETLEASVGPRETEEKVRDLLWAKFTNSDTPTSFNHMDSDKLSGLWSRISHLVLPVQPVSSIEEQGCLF
Chain of Follistatin-related protein 3 (Homo sapiens) (O95633 whole entry, looked up): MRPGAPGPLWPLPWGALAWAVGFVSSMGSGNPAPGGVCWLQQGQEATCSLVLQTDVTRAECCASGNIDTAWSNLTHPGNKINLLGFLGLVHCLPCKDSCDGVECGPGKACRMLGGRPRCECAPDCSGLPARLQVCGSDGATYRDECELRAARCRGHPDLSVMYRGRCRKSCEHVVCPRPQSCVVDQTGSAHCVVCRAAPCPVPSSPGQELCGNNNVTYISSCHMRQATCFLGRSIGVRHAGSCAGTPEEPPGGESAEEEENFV
Chain of Epidermal growth factor receptor (Homo sapiens) (P00533 whole entry, looked up): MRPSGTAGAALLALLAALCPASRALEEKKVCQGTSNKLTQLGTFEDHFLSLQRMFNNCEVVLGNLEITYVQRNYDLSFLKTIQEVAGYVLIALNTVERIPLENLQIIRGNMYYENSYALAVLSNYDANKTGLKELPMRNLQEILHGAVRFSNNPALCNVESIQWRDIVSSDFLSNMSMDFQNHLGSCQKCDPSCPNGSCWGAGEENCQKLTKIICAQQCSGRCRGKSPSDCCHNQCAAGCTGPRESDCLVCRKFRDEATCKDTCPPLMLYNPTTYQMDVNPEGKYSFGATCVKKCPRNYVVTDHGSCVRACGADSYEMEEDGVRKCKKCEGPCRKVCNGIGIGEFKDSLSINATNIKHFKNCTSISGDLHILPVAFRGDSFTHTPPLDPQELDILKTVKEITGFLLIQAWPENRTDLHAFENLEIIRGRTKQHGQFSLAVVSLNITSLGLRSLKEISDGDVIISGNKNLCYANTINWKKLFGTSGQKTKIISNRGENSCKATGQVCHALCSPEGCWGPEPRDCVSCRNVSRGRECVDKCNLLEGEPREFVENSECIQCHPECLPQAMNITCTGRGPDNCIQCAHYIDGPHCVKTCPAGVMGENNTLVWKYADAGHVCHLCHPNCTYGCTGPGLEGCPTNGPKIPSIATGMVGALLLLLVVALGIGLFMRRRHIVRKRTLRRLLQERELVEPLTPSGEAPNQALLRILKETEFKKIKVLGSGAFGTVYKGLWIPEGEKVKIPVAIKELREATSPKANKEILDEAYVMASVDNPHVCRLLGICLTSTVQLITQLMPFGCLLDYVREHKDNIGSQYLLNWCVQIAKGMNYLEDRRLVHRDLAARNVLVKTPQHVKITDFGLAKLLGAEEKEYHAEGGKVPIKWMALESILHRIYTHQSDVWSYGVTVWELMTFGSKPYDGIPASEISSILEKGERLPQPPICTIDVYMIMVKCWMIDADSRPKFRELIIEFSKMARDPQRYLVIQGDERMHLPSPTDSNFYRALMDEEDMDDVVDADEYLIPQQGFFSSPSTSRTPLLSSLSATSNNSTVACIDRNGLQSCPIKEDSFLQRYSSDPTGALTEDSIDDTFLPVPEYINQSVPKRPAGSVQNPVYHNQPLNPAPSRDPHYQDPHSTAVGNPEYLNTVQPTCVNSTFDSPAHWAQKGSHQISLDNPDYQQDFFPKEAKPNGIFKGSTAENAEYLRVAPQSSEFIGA
Chain of Neurogenic locus notch homolog protein 3 (Homo sapiens) (Q9UM47 whole entry, looked up): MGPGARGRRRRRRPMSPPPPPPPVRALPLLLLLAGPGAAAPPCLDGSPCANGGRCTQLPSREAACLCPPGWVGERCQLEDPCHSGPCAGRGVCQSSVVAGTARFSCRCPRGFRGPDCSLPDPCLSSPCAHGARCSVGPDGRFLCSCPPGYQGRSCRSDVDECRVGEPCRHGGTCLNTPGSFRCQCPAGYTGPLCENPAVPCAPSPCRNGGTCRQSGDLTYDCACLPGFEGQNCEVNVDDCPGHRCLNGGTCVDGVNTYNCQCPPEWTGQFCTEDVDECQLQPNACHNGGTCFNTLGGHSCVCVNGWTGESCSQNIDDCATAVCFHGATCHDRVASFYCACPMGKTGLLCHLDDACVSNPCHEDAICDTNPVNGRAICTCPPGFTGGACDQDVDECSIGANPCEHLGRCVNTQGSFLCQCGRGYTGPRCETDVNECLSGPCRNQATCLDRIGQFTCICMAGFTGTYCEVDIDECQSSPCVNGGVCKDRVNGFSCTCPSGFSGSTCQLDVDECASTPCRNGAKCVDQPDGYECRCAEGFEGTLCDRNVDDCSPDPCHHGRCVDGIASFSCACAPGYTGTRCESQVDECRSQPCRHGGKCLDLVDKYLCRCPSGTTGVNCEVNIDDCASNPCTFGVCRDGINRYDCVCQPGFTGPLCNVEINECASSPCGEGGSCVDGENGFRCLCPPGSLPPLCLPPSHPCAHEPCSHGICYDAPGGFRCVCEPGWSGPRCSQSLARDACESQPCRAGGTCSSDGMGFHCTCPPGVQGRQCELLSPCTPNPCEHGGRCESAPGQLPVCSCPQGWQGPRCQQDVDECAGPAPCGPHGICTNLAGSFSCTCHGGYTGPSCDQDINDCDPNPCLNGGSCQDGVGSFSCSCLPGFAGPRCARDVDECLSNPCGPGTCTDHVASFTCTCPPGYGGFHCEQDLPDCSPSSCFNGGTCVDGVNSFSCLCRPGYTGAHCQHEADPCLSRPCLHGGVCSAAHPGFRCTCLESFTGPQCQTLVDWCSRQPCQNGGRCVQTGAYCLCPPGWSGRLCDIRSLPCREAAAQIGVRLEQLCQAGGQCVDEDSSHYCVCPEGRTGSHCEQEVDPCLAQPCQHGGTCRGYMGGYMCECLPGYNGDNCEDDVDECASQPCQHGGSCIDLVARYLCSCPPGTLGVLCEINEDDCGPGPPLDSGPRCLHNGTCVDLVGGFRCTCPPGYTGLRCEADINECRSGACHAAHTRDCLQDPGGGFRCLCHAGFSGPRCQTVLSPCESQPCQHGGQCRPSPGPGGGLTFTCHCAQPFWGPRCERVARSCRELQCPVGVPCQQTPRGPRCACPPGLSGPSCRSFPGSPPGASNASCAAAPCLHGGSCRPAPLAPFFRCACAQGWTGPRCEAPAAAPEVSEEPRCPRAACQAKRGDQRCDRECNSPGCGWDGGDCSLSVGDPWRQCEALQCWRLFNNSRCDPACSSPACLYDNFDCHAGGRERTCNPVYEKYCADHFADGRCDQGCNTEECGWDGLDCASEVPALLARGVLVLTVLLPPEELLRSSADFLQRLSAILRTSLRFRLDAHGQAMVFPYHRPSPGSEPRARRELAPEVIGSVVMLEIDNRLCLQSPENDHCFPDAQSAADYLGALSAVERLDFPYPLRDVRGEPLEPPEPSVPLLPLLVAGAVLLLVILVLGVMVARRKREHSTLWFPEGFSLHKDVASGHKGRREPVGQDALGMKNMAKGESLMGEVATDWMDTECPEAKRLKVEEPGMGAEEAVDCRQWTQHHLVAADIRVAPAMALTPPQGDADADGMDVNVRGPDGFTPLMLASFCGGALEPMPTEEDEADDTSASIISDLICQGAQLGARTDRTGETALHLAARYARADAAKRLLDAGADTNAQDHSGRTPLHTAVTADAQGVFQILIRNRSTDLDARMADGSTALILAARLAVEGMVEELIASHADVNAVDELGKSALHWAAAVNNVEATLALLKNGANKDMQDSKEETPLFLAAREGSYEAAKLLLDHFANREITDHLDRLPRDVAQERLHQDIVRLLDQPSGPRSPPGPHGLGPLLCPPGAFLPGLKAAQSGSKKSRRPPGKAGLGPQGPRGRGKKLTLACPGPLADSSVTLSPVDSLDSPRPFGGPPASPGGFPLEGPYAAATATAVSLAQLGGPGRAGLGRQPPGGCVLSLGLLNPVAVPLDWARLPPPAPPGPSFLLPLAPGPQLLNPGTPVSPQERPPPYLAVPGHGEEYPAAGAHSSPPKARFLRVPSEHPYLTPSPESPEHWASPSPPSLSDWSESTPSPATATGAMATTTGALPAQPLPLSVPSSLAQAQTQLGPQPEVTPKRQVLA
Chain of Fibroblast growth factor 10 (Homo sapiens) (O15520 whole entry, looked up): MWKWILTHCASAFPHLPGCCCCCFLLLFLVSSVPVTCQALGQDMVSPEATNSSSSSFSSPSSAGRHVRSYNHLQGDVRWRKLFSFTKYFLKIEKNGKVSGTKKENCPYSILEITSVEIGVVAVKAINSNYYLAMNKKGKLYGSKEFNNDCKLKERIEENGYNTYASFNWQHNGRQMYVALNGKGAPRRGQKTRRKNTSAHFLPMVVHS
Chain of Dickkopf-related protein 1 (Homo sapiens) (O94907 whole entry, looked up): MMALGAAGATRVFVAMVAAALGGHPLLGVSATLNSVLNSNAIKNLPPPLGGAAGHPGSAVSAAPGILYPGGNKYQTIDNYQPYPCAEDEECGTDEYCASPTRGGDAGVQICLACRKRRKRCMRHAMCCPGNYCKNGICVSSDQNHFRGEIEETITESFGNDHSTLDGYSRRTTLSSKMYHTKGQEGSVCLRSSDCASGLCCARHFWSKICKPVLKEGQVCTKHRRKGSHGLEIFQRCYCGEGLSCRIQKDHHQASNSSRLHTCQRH

| SMILES | composite z-score [1] | z-score [2] | z-score [3] | z-score [4] | composite z-score [5] | z-score [6] | composite z-score [7] | composite z-score [8] | composite z-score [9] | composite z-score [10] | composite z-score [11] | composite z-score [12] | composite z-score [13] | z-score [14] | composite z-score [15] | composite z-score [16] | composite z-score [17] | composite z-score [18] | composite z-score [19] | composite z-score [20] |
| --- | --- | --- | --- | --- | --- | --- | --- | --- | --- | --- | --- | --- | --- | --- | --- | --- | --- | --- | --- | --- |
| CCOC(=O)C[C@H]1[C@H](OC(=O)c2ccc(C(=O)c3ccccc3)cc2)[C@@H](NC(=O)CC(C)C)c2cc(OCCCO)ccc2N1C(=O)Cc1ccc(OC)cc1 | 0.451 | 0.247 (inactive) | 0.22 (inactive) | 0.265 (inactive) | 0.663 | -0.113 (inactive) | 0.0351 | -0.114 | 0.477 | -0.0585 | 0.0092 | 0.393 | 0.671 | -0.441 (inactive) | 0.197 | 0.231 | -0.204 | 0.261 | 0.276 | 0.829 |
| CCCNC(=O)[C@@]1(Sc2ccc(C)cc2)CC(=O)N(C2CCCCC2)[C@@H]1c1ccc(CO)cc1I | 1.56 | -1.2 (inactive) | 0.554 (inactive) | -0.133 (inactive) | 2.44 | 0.19 (inactive) | -0.273 | -0.447 | 0.298 | -0.0643 | 1.56 | 0.548 | 0.91 | -0.703 (inactive) | 0.382 | 0.718 | -0.0215 | 0.192 | -0.122 | -0.277 |
| C=CCC(OC(C)=O)[C@@H]1[C@@H](N(Cc2ccc(-c3ccccc3)cc2)C(=O)c2ccc(C)cc2)c2cc(OCCCO)ccc2N1C(=O)Cc1ccc2ccccc2c1 (stereo not given in full) | 0.543 | -2.04 (inactive) | -0.71 (inactive) | -0.633 (inactive) | 0.51 | 1.64 (inactive) | -0.0042 | -0.0965 | 0.187 | -0.126 | -0.334 | -0.199 | 0.0333 | -1.84 (inactive) | 0.107 | -0.197 | 0.251 | -0.274 | 0.258 | 0.567 |
| C=C(/C(=C/C[C@@H](OC(C)=O)c1ccc(CO)o1)c1cc(C(=O)OC)ccc1OC)C(C)C | 0.864 | 1.06 (inactive) | -0.245 (inactive) | -0.0251 (inactive) | 1.86 | -0.0453 (inactive) | -0.0142 | 0.328 | 0.213 | 0.358 | 0.12 | -0.22 | -0.256 | 0.227 (inactive) | 1.02 | 0.469 | -0.132 | 0.347 | 0.251 | 0.995 |
